Data published in PubChem BioAssay AID624117 (National Center for Advancing Translational Sciences (NCATS), 2012).
Inconclusive results are not listed. Calls of active or inactive are those of the source. Calls follow the shape of the dose curve; as a rule, active = well fitted curve in the direction sought with a large enough effect; inconclusive = small, poorly fitted or top-dose-only effect, or another doubt; inactive = no such curve, though single readings can be large or run the other way.

experiment: qHTS Assay for Rab9 Promoter Activators: Hit Validation Using Renilla Luciferase Read-Out; settings: Huh7 NPC1 promoter Renilla luciferase reporter, 24 h; series mostly up to 76.9 µM
Source text: Niemann Pick Type C (NPC) is a rare neurodegenerative lipidosis that is characterized by lipid storage in the endosomal/lysosomal system. Treatment modalities for this devastating disease are currently non-existent due to the severe obstacles associated with accessing the central nervous system with proteins or genes. The majority of mutations causing NPC disease are missense mutations that are distributed throughout the length of the NPC1 protein, with the most prevalent being the I1061T allele. Although NPC1 mutant proteins may be functional, they are typically trapped in the ER due to misfolding. […] We have developed and optimized a cell based renilla luciferase reporter assay in 1536 well format for the identification of up-regulators of the mutant NPC1 promoter. This assay presents data on the validation of hits from the primary screen, which used a firefly luciferase read-out. NIH Chemical Genomics Center [NCGC] NIH Molecular Libraries Probe Production centers Network [MLPCN] MLPCN Grant: MH089375 Assay Submitter (PI): Yiannis A. Ioannou
Huh7 cells stably expressing NPC promoter-luciferase will be seeded at 1,500 cells/well in 5 uL in 1,536-well white opaque plates with 23 nL/well of compound in DMSO solution. The assay plates will be incubated at 37 deg C for 24 hours, after which 3 uL/well BriteLite plus luciferase detection reagent mixture (Perkin Elmer) will be added. Luminescence signal will be measured in a ViewLux plate reader (Perkin Elmer) after a 10 minute incubation at the room temperature.

Potency, inactive:
COc1cccc(CNC(=O)CN(c2cc(C)cc(C)c2)S(=O)(=O)c2c(C)noc2C)c1
CCCCc1cc(=O)oc2cc(OCC(=O)N3CCOCC3)ccc12
CCN(Cc1nc2cc(Cl)ccc2c(=O)[nH]1)C(=O)C1CC(=O)N(c2cccc3ccccc23)C1 (stereo not given)
Cc1ccc(C(=O)Nc2nnc(S(=O)(=O)N3CCOCC3)s2)cc1
COc1ccc(-n2cc(-c3ccc(Cl)cc3)[nH]c2=S)cc1
CC(=O)Nc1nnc(SCC(=O)NCCOc2ccccc2)s1
O=C(COc1ccccc1F)Nc1ccc(-c2nc3ccccc3s2)cc1
COc1ccc(C(=O)OCC(=O)N2CCCC2=O)c(OC)c1
O=C(CSc1nnc(-c2ccccc2)o1)Nc1ccccc1F
Cc1ccc(C)c(Nc2cc(C)nc3ncnn23)c1
CN(C)C(=O)[C@H]1C[C@H]1[C@@H](O)[C@H](CO)NC(=O)[C@H](COCc1ccccc1)NC(=O)OC(C)(C)C
CC(C)(C)NC(=S)NNC(=O)c1ccc2ncccc2c1
O=C(CSc1nnc(Cc2cc(=O)[nH]c(=O)[nH]2)n1-c1ccc(Cl)cc1)NC1CCCC1
CCCCn1c(CCNC(=O)c2cccs2)nc2ccccc21
Cc1nc(-c2ccccn2)sc1C(=O)Nc1ccc(F)cc1F
O=S(=O)(c1cccs1)N1CCN(c2ncccn2)CC1
COC(=O)c1ccccc1NC(=O)c1ccc(-c2ccc(Br)cc2)o1
COc1ccc(C)cc1N(C(=O)CNC(=O)c1ccco1)C(C(=O)NC1CCCC1)c1cccnc1 (stereo not given)
COc1cccc(NC(=O)CN2C(=O)CSc3ccc(S(=O)(=O)N4CCC(C)CC4)cc32)c1
NC(=O)COC(=O)c1ccc2noc(-c3ccccc3)c2c1
CCCCCCC(=O)Nc1ccc(C(=O)N/N=C/c2cccnc2)cc1
COc1ccc(-n2c(N)c(C(=O)NCc3ccco3)sc2=S)cc1
CCC(C)(C)NC(=O)C(c1ccc(OC)cc1)N(Cc1cccs1)C(=O)CCC(=O)Nc1cc(C)on1 (stereo not given)
COc1ccc(-c2noc(N3CCCC(C(=O)Nc4ccccc4F)C3)n2)cc1 (stereo not given)
COc1cccc(C2Nc3ccccc3NC3=C2C(=O)CC(C)(C)C3)c1 (stereo not given)
CCOC(=O)C1(Cc2cccc(Cl)c2)CCCN(C(=O)CCSC)C1 (stereo not given)
COC(=O)c1ccccc1S(=O)(=O)NNC(=O)Nc1ccccc1
COc1ccc([N+](=O)[O-])cc1COc1ccc2c(-c3ccccc3)cc(=O)oc2c1
Cc1ccc(N(O)C(=O)NCCCCNC(=O)N(O)c2ccc(C)cc2)cc1
CCCOP(=O)(c1ccc(N(C)C)cc1)C(O)c1cccnc1 (stereo not given)
Cc1ccc(C(=O)NC2CCN(CC(=O)Nc3c(C)cc(C)cc3C)CC2)cc1
COc1ccc(NC(=O)CCCN2C(=O)C(c3ccccc3)Oc3cccnc32)cc1OC (stereo not given)
Cc1ccc(NC(=O)NC(=O)c2ccccc2)cc1F
O=C(NCC1CCCO1)C(c1ccc(F)cc1)N(Cc1ccc2c(c1)OCO2)C(=O)c1ccc(CN2CCOCC2)o1 (stereo not given)
Cc1ccc2c(c1)sc1nc(=O)n(-c3ccccc3)c(=O)n12
Brc1ccccc1-c1nnc(CSc2nnc3sc4ccccc4n23)o1
COCCSc1ncnc2c1oc1nc3c(cc12)COC(C)(C)C3
CC(C)CC(=O)N1CCN(c2ccc(NC(=O)c3ccco3)cc2)CC1
O=C(N/N=C/c1ccc(-c2ccc(Br)cc2)o1)c1ccc2c(c1)OCO2
COc1ccc(NC(=O)CSc2ccc([N+](=O)[O-])cc2)cc1S(=O)(=O)N1CCOCC1
